# Measurements reported in PubChem BioAssay (NCATS).
# Several values for one entry are separate records, joined by “and”; a condition that tells them apart may be missing. Equal entries are not always repeated. Results filed as inconclusive are left out. Values without a mark were called inactive. Activity calls are given as the source filed them. Calls follow the shape of the dose curve; as a rule, active = well fitted cell-killing curve with a large enough effect; inconclusive = small, poorly fitted or top-dose-only effect, or effect the other way; inactive = flat fitted curve, though single readings scatter.
# Tested on: CAOV3
# Test: Primary qHTS to identify gynecologic anti-cancer compounds using libraries of approved drugs and bioactive compounds (AID 1345084); also: nearly all actives have a fitted effect of over 55% in size
# Details: Gynecologic cancer cell panel viability, ATPlite luminescence, 48 h; series mostly up to 57.5 µM; activity change, negative = cytotoxicity: at the top concentration
# Excerpt: National Center for Advancing Translational Sciences [NCATS] Assay Overview: Chemotherapeutic drug responses vary from cancer to cancer and from patient to patient. These variations could be caused by a number of factors including patient genomic background, tumor mutations, tumor heterogeneity, and aspects of drug treatment. Chemotherapeutic drug resistance is also a common issue and can lead to ineffective treatment and patient death. Here we have profiled the cell killing effects of thousands of compounds to characterize the responses in three gynecological cancers, identify cancer-selective compounds, and understand the diversity of responses to these compounds from pan-cancer suppressors to single cell line selective compounds. In this assay, we screened a 7,914 compound drug library that included approved drug and bioactive compounds in six ovarian, three cervical, and […] placental cancer cell lines using the ATPlite assay for cell viability. […] The cervical cancer cell lines included HeLa, Ca Ski, and C-33 A. The placental cancer cell lines included JEG-3. HEK 293T cells were used as the control cell line to determine the selectivity index. ATPlite is a luminescence based assay reliant on the conversion of a luciferase substrate to light in the presence of ATP. As a cytotoxic compound will suppress growth and decrease the number of cells, the concentration of ATP will decrease, and less light signal will be detected in the well.
# Assay Protocol Summary: 1,000 cells in 4 uL of media were dispensed into white, solid bottom 1536-well plates using a Multidrop Combi (Thermo Scientific). The Assay plates were incubated for 16 hours at 37 C with 5% CO2 in assay plates, followed by the addition of 23 nL of DMSO or drug dissolved in DMSO. Each compound was assayed in five concentrations (0.092, 0.46, 2.3, 11.5, and 57.5 uM), using the automated Wako 1536 Pin Tool workstation and incubated at 37 C with 5% CO2 48 hours. 4 uL of ATPlite, the ATP monitoring reagent, was then added to the each well of the assay plates using the Multidrop Combi reagent dispenser followed by incubation for 15 minutes at room temperature. The resulting luminescence was measured using the ViewLux plate reader.
# % is scaled to controls: 0 for no effect and ±100 for the full control effect; potency is read from the fitted curve at half-maximal effect.
SMILES,"activity change, negative = cytotoxicity",Potency
Nc1cccc2c1CN(C1CCC(=O)NC1=O)C2=O (stereo not given),8.08%,–
CN(C)c1ccc2nc3ccc(=[N+](C)C)cc-3sc2c1,–,3.98 µM (active)
Cc1nc(Nc2ncc(C(=O)Nc3c(C)cccc3Cl)s2)cc(N2CCN(CCO)CC2)n1,–,8.91 µM (active)
COC1=C(OC)C(=O)C(CCCCCCCCCCO)=C(C)C1=O,-0.324%,–
CN1CCC(=C2c3ccccc3CCc3sccc32)CC1,-12.8%,–
COc1c2occc2cc2ccc(=O)oc12,-6.91%,–
Clc1ccc(C(Cn2ccnc2)OCc2ccsc2Cl)c(Cl)c1 (stereo not given),-3.25%,–
Cc1cccc(CN2CCN(C(c3ccccc3)c3ccc(Cl)cc3)CC2)c1 (stereo not given),-2.79%,–
CCCCc1ccc2nc(NC(=O)OC)[nH]c2c1,-2.63%,–
O=C(OC1C[C@H]2CC[C@@H](C1)[N+]21CCCC1)C(O)(c1ccccc1)c1ccccc1 (stereo not given in full),6.01%,–
COc1c(O)cc2c(c1O)[C@@H]1O[C@H](CO)[C@@H](O)[C@H](O)[C@H]1OC2=O,-3.62% [at 38.5 µM],–
c1cnc2cc3c(cc2n1)C1CNCC3C1,-5.8%,–
CN(C)c1ccc(O)c2c1C[C@H]1C[C@H]3[C@H](N(C)C)C(=O)C(C(N)=O)=C(O)[C@@]3(O)C(=O)C1=C2O,2.86%,–
CN1C(C(=O)Nc2ccccn2)=C(O)c2sccc2S1(=O)=O,13.3%,–
CC1=C(C(=O)O)N2C(=O)[C@@H](NC(=O)[C@H](N)C3=CCC=CC3)[C@H]2SC1,10.9%,–
Cc1cc(=O)oc2cc(O)ccc12,25%,–
O=C(NCC1CCCCN1)c1cc(OCC(F)(F)F)ccc1OCC(F)(F)F (stereo not given),-34.7%,–
O=C(O)c1cccnc1Nc1cccc(C(F)(F)F)c1,-0.694%,–
CCC(C)(Oc1ccc(C2(c3ccc(OC(C)(CC)C(=O)O)cc3)CCCCC2)cc1)C(=O)O (stereo not given),6.98%,–
Cc1ccc(S(=O)(=O)NC(=O)NN2CC3CCCC3C2)cc1 (stereo not given),16.4%,–

SMILES,"activity change, negative = cytotoxicity",Potency
CC(C)c1nc(CN(C)C(=O)N[C@H](C(=O)N[C@@H](Cc2ccccc2)C[C@H](O)[C@H](Cc2ccccc2)NC(=O)OCc2cncs2)C(C)C)cs1,–,inactive
O=C(NC(Cc1cc(=O)[nH]c2ccccc12)C(=O)O)c1ccc(Cl)cc1 (stereo not given),20.1%,–
CC1Cc2ccccc2N1NC(=O)c1ccc(Cl)c(S(N)(=O)=O)c1 (stereo not given),9.98%,–
Nc1ccc(S(N)(=O)=O)cc1,14.4%,–
CCc1nc(N)nc(N)c1-c1ccc(Cl)cc1,7.77%,–
COC(=O)N[C@H](C(=O)N[C@@H](Cc1ccccc1)[C@@H](O)CN(Cc1ccc(-c2ccccn2)cc1)NC(=O)[C@@H](NC(=O)OC)C(C)(C)C)C(C)(C)C,0.188%,–
CNC[C@H](O)c1ccc(O)c(O)c1,-0.748% [at 25.3 µM],–
Cn1c(NCCN(CCO)CCCc2ccc([N+](=O)[O-])cc2)cc(=O)n(C)c1=O,6.54%,–
CCC[C@@H]1C[C@@H](C(=O)N[C@@H]([C@H]2O[C@H](SC)[C@H](O)[C@@H](O)[C@H]2O)[C@@H](C)O)N(C)C1,2.5%,–
CN(C)CCCC1(c2ccc(F)cc2)OCc2cc(C#N)ccc21 (stereo not given),-10.2%,–
CN(c1nccc(=O)[nH]1)C1CCN(c2nc3ccccc3n2Cc2ccc(F)cc2)CC1,–,inactive
C=CCc1cc(OC)c(O)c(C(=O)NCCO)c1,2.36%,–
Nc1ncn([C@H]2C[C@H](O)[C@@H](CO)O2)c(=O)n1,6.34%,–
CCCS(=O)c1ccc2nc(NC(=O)OC)[nH]c2c1 (stereo not given),–,inactive
Cc1cccc(C)c1OCC(=O)N[C@@H](Cc1ccccc1)[C@@H](O)C[C@H](Cc1ccccc1)NC(=O)[C@H](C(C)C)N1CCCNC1=O,7.25%,–
CCN(CCO)CCCC(C)Nc1ccnc2cc(Cl)ccc12 (stereo not given),21.3% [at 6.55 µM] and 5.51% [at 6.55 µM],–
COc1ccc(C2(C#N)CCC(C(=O)O)CC2)cc1OC1CCCC1 (stereo not given),-1.68%,–
CC1(C)NC(=O)N(c2ccc([N+](=O)[O-])c(C(F)(F)F)c2)C1=O,7.06%,–
O=C(c1ccccc1)c1ccc2n1CCC2C(=O)O (stereo not given),22.1%,–
O=C1CCc2ccc(OCCCCN3CCN(c4cccc(Cl)c4Cl)CC3)cc2N1,-3.38%,–
